This excerpt belongs to a sample that is enriched for hits.
miR-122 inh: miR-122 sensor activation; Huh7 psiCHECK-miR122 Renilla luciferase sensor, 48 h; 340,000 compounds, 0.14% hits; activation, % at 12.5 µM;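 active means mean activation of 30% or more, with every replicate also reaching 30%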;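 further: 0% = median of neutral control wells and 100% = median of positive control wells; higher luciferase signal means stronger suppression of miR-122 activity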
* hit, by the source's call.

Screening CC(=O)N(C)C[C@@H]1Oc2cc(C#C[C@@H](C)O)ccc2S(=O)(=O)N([C@H](C)CO)C[C@@H]1C returned miR-122 inh 4.1.
C[C@H](CO)N1C[C@H](C)[C@@H](CN(C)Cc2ccccn2)Oc2cc(C#CC3CC3)ccc2S1(=O)=O was read as miR-122 inh -53.6.
For C[C@@H]1CN([C@@H](C)CO)S(=O)(=O)c2ccc(C#CC3CC3)cc2O[C@H]1CN(C)Cc1ccccn1 the results were miR-122 inh -0.2.
C[C@@H](O)C#Cc1ccc2c(c1)O[C@@H](CN(C)C(=O)c1ccncc1)[C@@H](C)CN([C@@H](C)CO)S2(=O)=O was read as miR-122 inh 2.2.
For COCC#Cc1ccc2c(c1)O[C@H](CN(C)C(=O)C1CCOCC1)[C@@H](C)CN([C@H](C)CO)S2(=O)=O the results were miR-122 inh -3.4.
`COc1cccc(-c2cnc3c(c2)C(=O)N([C@@H](C)CO)C[C@H](C)[C@H](CN(C)C(=O)Nc2ccccc2F)O3)c1` gave miR-122 inh -8.8.
For C[C@@H]1CN([C@H](C)CO)S(=O)(=O)c2ccc(C#CC3CC3)cc2O[C@@H]1CN(C)C(=O)C1CC1 the results were miR-122 inh 13.8.
Screening CCC(=O)N(C)C[C@@H]1Oc2cc(C#C[C@H](C)O)ccc2S(=O)(=O)N([C@@H](C)CO)C[C@@H]1C returned miR-122 inh 1.4.
Screening COc1ccc(-c2c(-c3ccccc3)c(C(=O)C(=O)NCCCN(C)C)n3ccc4cc(OC)c(OC)cc4c23)cc1OC returned miR-122 inh 37.5*.
Screening CC(C)CC#Cc1ccc2c(c1)O[C@H](CN(C)C(=O)c1ccccc1)[C@@H](C)CN([C@@H](C)CO)S2(=O)=O returned miR-122 inh -40.0.
Screening Cc1ccc(S(=O)(=O)N2CC[C@@H]3[C@@H](CO)Nc4ccc(-c5ccccc5F)cc4[C@@H]32)cc1 returned miR-122 inh -153.6.
`C[C@H]1CCCCO[C@@H](CN(C)CC2CCCCC2)[C@@H](C)CN([C@@H](C)CO)C(=O)c2cc(NC(=O)Nc3cccc4ccccc34)ccc2O1` gave miR-122 inh 33.5*.
Screening CC(C)CC#Cc1ccc2c(c1)O[C@H](CN(C)C(=O)c1cnccn1)[C@H](C)CN([C@@H](C)CO)S2(=O)=O returned miR-122 inh 36.1*.
Screening Cc1onc(C(=O)N2CCN(C(c3ccccc3)c3ccccc3)CC2)c1[N+](=O)[O-] returned miR-122 inh 30.5*.
`Cc1cc(C(F)F)n2ncc(C(=O)NCCc3ccccc3Cl)c2n1` gave miR-122 inh 33.3*.
`CC(C)C#Cc1ccc2c(c1)O[C@H](CN(C)C(=O)CN(C)C)[C@H](C)CN([C@@H](C)CO)S2(=O)=O` gave miR-122 inh 5.0.
Screening CCC(=O)N1C[C@@H](C)[C@H](OC)CN(C)C(=O)c2ccc(NS(C)(=O)=O)cc2OC[C@@H]1C returned miR-122 inh -4.6.
Screening CC(C)C#Cc1ccc2c(c1)O[C@H](CN(C)C(=O)c1ccncc1)[C@H](C)CN([C@H](C)CO)S2(=O)=O returned miR-122 inh 52.8*.
For COc1cccc(C(=O)Nc2ccc3c(c2)C(=O)N(C)[C@H]2CC[C@H](CC(=O)NCc4ccc(F)cc4)O[C@@H]2CO3)c1 the results were miR-122 inh 53.3*.
Screening C[C@@H]1CN([C@H](C)CO)C(=O)c2cc(-c3cccnc3)cnc2O[C@H]1CN(C)S(C)(=O)=O returned miR-122 inh -2.0.
`COCC(=O)N(C)C[C@H]1Oc2cc(-c3ccc(C#N)cc3)ccc2S(=O)(=O)N([C@@H](C)CO)C[C@H]1C` gave miR-122 inh 50.8*.
`C[C@H]1CN([C@@H](C)CO)C(=O)c2cc(C#CC3CCCC3)cnc2O[C@@H]1CN(C)C(=O)C1CCC1` gave miR-122 inh -3.6.
For CCC(=O)N1C[C@H](C)[C@@H](OC)CN(C)C(=O)c2ccc(NS(C)(=O)=O)cc2OC[C@H]1C the results were miR-122 inh -0.1.
Screening C[C@@H]1CN([C@H](C)CO)S(=O)(=O)c2ccc(Br)cc2O[C@H]1CN(C)Cc1ccccn1 returned miR-122 inh 1.2.
C[C@@H]1CN([C@H](C)CO)C(=O)c2cc(C3=CCCCC3)cnc2O[C@@H]1CN(C)C(=O)Cc1ccccc1 was read as miR-122 inh -0.3.
CCC(=O)Nc1ccc2c(c1)C(=O)N(C)C[C@@H](OC)[C@H](C)CN(C(C)=O)[C@H](C)CO2 was read as miR-122 inh -3.6.
C[C@H](CO)N1C[C@H](C)[C@@H](CN(C)C(=O)c2ccccc2)Oc2cc(/C=C/c3ccccc3)ccc2S1(=O)=O was read as miR-122 inh -13.3.
For C[C@H]1CN([C@@H](C)CO)C(=O)c2cc(C#CCc3ccccc3)cnc2O[C@@H]1CN(C)Cc1ccccn1 the results were miR-122 inh 0.7.
`C[C@@H]1CN([C@H](C)CO)S(=O)(=O)c2ccc(Br)cc2O[C@@H]1CN(C)Cc1ccccn1` gave miR-122 inh 5.0.
Screening C[C@H](CO)N1C[C@H](C)[C@@H](CN(C)C(=O)C2CC2)Oc2cc(C#Cc3cccnc3)ccc2S1(=O)=O returned miR-122 inh -16.6.
For CCCNC(=O)N(C)C[C@H]1Oc2cc(Br)ccc2S(=O)(=O)N([C@H](C)CO)C[C@H]1C the results were miR-122 inh -10.3.
`CCC(=O)N1C[C@@H](C)[C@H](OC)CN(C)C(=O)c2ccc(NS(C)(=O)=O)cc2OC[C@H]1C` gave miR-122 inh -1.8.
For C[C@H]1CN([C@@H](C)CO)S(=O)(=O)c2ccc(-c3ccc(F)cc3)cc2O[C@@H]1CN(C)C(=O)C1CCOCC1 the results were miR-122 inh -18.6.
`C[C@@H]1CN([C@H](C)CO)C(=O)c2cc(C#Cc3ccccc3)cnc2O[C@H]1CN(C)Cc1ccccn1` gave miR-122 inh -1.7.
Screening C[C@H]1CN([C@@H](C)CO)C(=O)c2cc(-c3ccncc3)cnc2O[C@@H]1CN(C)C(=O)C1CCOCC1 returned miR-122 inh -9.5.
`CCC(=O)N(C)C[C@H]1Oc2cc(C#Cc3cccnc3)ccc2S(=O)(=O)N([C@H](C)CO)C[C@@H]1C` gave miR-122 inh -10.2.
Screening C[C@H]1CN([C@@H](C)CO)C(=O)c2cc(-c3cccc(F)c3)cnc2O[C@@H]1CN(C)C(=O)C1CCOCC1 returned miR-122 inh -3.2.
Screening C[C@@H]1CN([C@H](C)CO)S(=O)(=O)c2ccc(-c3ccncc3)cc2O[C@H]1CN(C)C(=O)C1CC1 returned miR-122 inh -13.2.
Cc1ccc(-c2cnc3c(c2)C(=O)N([C@H](C)CO)C[C@H](C)[C@@H](CN(C)C(=O)Cc2ccncc2)O3)cc1 was read as miR-122 inh -3.2.
CCCNC(=O)N(C)C[C@@H]1Oc2ncc(C#CCC3CCCC3)cc2C(=O)N([C@H](C)CO)C[C@H]1C was read as miR-122 inh 0.6.
For C[C@@H]1CN([C@@H](C)CO)S(=O)(=O)c2ccc(-c3ccc(C(=O)N(C)C)cc3)cc2O[C@@H]1CN(C)C(=O)C1CCC1 the results were miR-122 inh 40.3*.
For COCC(=O)N(C)C[C@H]1Oc2cc(-c3ccccc3)ccc2S(=O)(=O)N([C@H](C)CO)C[C@@H]1C the results were miR-122 inh -6.4.
C[C@@H]1CN([C@@H](C)CO)S(=O)(=O)c2ccc(-c3ccccc3)cc2O[C@H]1CN(C)C(=O)CN(C)C was read as miR-122 inh 3.9.
`CCC(=O)N(C)C[C@H]1Oc2ncc(C#C[C@H](C)O)cc2C(=O)N([C@@H](C)CO)C[C@H]1C` gave miR-122 inh 0.7.
For C[C@@H]1CN([C@H](C)CO)C(=O)c2cc(C#Cc3ccc(F)cc3)cnc2O[C@H]1CN(C)Cc1ccccn1 the results were miR-122 inh -1.6.
`CCCC(=O)Nc1ccc2c(c1)OC[C@@H](C)N(C)C[C@@H](C)[C@@H](OC)CN(C)C2=O` gave miR-122 inh 0.0.
